High-throughput results as filed in PubChem.
An excerpt weighted towards active compounds, which were near 1.9% of everything screened.
PERK inh: blocks human PERK kinase; inhibition, % at 5.6 µM; CHO PERK-DD fusion, SEAP luminescence translation reporter; 220,000 tested, 0.17% active; Q9NZJ5;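 active = inhibition above the mean inhibition of all tested compounds plus 3 SD, set separately per screening campaign, cut at about 2.9% in these data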;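 note: PERK kinase domain activated by AP20187 dimerizer at 100 nM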
PABP FP inh: PABP-poly(A) binding inhibition; 290,000 tested, 1% active; PABP-poly(A) RNA binding, fluorescence polarization; inhibition, % at 35 µM; P11940;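 note: calls also rest on retests at 20 µM and on dose response follow-up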
Target sequence (P11940 whole entry, looked up): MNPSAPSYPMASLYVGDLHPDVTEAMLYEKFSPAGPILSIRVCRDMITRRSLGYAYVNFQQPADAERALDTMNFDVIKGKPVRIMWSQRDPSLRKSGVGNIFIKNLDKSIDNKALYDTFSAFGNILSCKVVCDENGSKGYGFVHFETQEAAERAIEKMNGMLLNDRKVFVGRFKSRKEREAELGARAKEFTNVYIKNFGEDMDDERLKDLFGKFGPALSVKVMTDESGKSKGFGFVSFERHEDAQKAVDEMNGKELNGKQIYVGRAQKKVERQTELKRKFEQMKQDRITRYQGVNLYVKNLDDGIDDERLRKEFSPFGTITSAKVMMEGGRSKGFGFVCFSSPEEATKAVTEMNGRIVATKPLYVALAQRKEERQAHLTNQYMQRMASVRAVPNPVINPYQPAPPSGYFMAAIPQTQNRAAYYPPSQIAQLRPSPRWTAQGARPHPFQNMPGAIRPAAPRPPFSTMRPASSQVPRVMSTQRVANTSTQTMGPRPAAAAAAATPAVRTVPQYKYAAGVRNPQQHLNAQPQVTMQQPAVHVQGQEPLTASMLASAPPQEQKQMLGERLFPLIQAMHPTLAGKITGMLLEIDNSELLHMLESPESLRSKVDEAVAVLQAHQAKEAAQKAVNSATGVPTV
GRK2 aptamer HTS: inhibitors of human GRK2 displacing RNA aptamer; P25098; bead flow cytometry, FAM-aptamer displacement from GRK2; inhibition of aptamer binding, % at 10 µM; 330,000 tested, 0.59% active;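 active = inhibition of aptamer binding above 40%, roughly 3 SD of noise, on plates passing a quality check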;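 note: median bead fluorescence of bound FAM aptamer so fluorescent compounds give negative values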
eIF4H FP inh: inhibitors of RNA binding by human eIF4H | Q15056 | eIF4H fluorescence polarization binding assay | inhibition, % at 35 µM | 290,000 tested, 0.94% active | AID 2012;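 note: calls also rest on retests at 20 µM and on dose response follow-up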
MLLE-PAM2 inh: inhibitors of microRNA-mediated deadenylation, human PABP1 MLLE binding | 360,000 tested, 0.36% active | inhibition, % at 20 µM | AID 588489 | GST-MLLE / FITC-PAM2 fluorescence polarization | P11940; in the data active = inhibition above about 35%, passing the limit was not always enough
GRK2 CP1: confirmation of human GRK2 inhibitors displacing RNA aptamer; aptamer displacement, % at 10 µM; 2,000 tested, 4% active; bead-bound GRK2, FAM-aptamer displacement, flow cytometry; shares compounds with GRK2 aptamer HTS;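 active = aptamer displacement above 40%, near three times the noise of non-fluorescent compounds, on plates passing quality checks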;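 note: negative values mostly reflect intrinsic compound fluorescence rather than true enhancement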
Aptamer quench 1: counter-screen for GRK2 aptamer inhibitors: fluorescent aptamer quenchers; Fluorescent RNA aptamer beads, quenching, flow cytometry; hits give high values; 110 tested, under 10 active; shares compounds with GRK2 aptamer HTS; fluorescence change (kMESF span), kMESF (no concentration beside the values);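 active = compounds whose bead fluorescence drops by more than 37 kMESF across the dose range, marking them as dye quenchers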
FAM quench CP1: aptamer fluorescence quenching in GRK2 counter-screen; shares compounds with GRK2 aptamer HTS; Carboxyfluorescein RNA aptamer on beads, flow cytometry quenching; hits give low values; fluorescence response (% of DMSO), % at 10 µM; 2,000 tested, under 10 active; AID 504580;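 active = compounds that quench the bead-bound fluorescent RNA probe, cutting fluorescence to under half of the solvent control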;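 note: counterscreen run without GRK2 so only probe quenching by compound is measured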
GRK2 CP2: human GRK2 inhibition confirmation, cherry pick 2. shares compounds with GRK2 aptamer HTS. bead-bound GRK2, FAM-aptamer displacement, flow cytometry. inhibition of aptamer binding, % at 10 µM. 360 tested, under 10 active. AID 504782;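 active = inhibition of aptamer binding above 40%, about triple the noise seen with nonglowing compounds, on plates passing quality control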;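 note: negative values mostly come from compounds that fluoresce themselves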
FAM quench SP: quenches fluorescent RNA aptamer, GRK2 hit artifact; 360 tested, under 10 active; fluorescence response vs DMSO, % at 10 µM; shares compounds with GRK2 aptamer HTS; carboxyfluorescein RNA aptamer beads, flow cytometry quenching; hits give low values; AID 588494;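 active = response vs DMSO under 50%, meaning signal dropped by over half, treated as fluorescence quencher; inconclusive = no clear call, values can overlap the other calls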;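 note: labelled aptamer on streptavidin beads without GRK2 as a quench counter-screen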
Numbers stand for hits; 0 = inactive; ? = inconclusive; - = not tested or not shown. Unless noted, the rule behind the calls is not given here.

SMILES | PERK inh | PABP FP inh | GRK2 aptamer HTS | eIF4H FP inh | MLLE-PAM2 inh | GRK2 CP1 | FAM quench CP1 | others
CCOc1ccc(Cl)cc1-c1cc(C(=O)NCc2cccc(C(F)(F)F)c2)[nH]n1 | - | - | - | - | 0 | - | -
COc1ccc(Nc2ncccc2C(=O)NCc2ccccc2)cc1 | 0 | 0 | 0 | 0 | 0 | - | -
Cc1cnc(C(=O)NCCc2ccc(Cl)cc2)cn1 | - | 0 | 0 | 0 | 0 | - | -
COc1ccc(CNC(=O)CN2C(=O)NC(c3ccccc3)(c3ccccc3)C2=O)cc1 | - | - | 0 | - | 0 | - | -
COc1cccc(NC(=O)C(C)NS(=O)(=O)c2ccc(Br)cc2)c1 (stereo not drawn) | - | 0 | 41 | 0 | 0 | - | - | GRK2 CP2=0;FAM quench SP=0
Cc1ccc(C(=O)N/C(=C\c2cn(C)c3ccccc23)C(=O)NCCCN2CCOCC2)cc1 | - | 0 | 0 | 0 | 0 | - | -
Cc1ccc2nc(COc3ccc(Cl)cc3)cc(=O)n2c1 | 0 | 0 | 0 | 0 | 0 | - | -
O=S(=O)(c1cccc(Cl)c1Cl)N1CCCCC1 | 0 | 0 | 82 | 0 | 0 | 0 | 0
COc1cc(CCC(=O)Nc2nccs2)cc(OC)c1OC | - | 0 | 0 | 0 | 0 | 0 | 0
COc1ccc(C(=O)Nc2cccc(C(=O)NCc3ccccc3)c2)cc1 | 0 | 0 | 0 | 0 | 0 | 0 | 0
O=C1C(Cl)=C(NCCc2ccccc2)C(=O)N1CCc1ccccc1 | 0 | 0 | 0 | 0 | 0 | - | -
Cc1cc(C)n2nc(C(=O)Nc3ccc(S(=O)(=O)N4CCCC4)cc3)nc2n1 | 0 | 0 | 0 | 0 | 0 | - | -
CCCCN1C(C(=O)Nc2ncccn2)=C(O)c2ccccc2S1(=O)=O | - | 0 | 0 | 0 | 0 | 0 | 0
COc1ccccc1-[n+]1c(C)cc(/C=C2\Sc3ccccc3N2C)cc1C | 0 | 0 | 68 | 0 | 0 | 62 | 0 | Aptamer quench 1=0
Cn1ncc(Cl)c1C(=O)N1CCN(S(=O)(=O)c2ccc(Cl)s2)CC1 | - | 0 | 0 | 0 | 0 | - | -
Cc1cccc(Cn2c(=O)oc3ccc(C)cc32)c1 | - | 0 | 68.0 | 0 | 0 | 0 | 0
COc1ccc(Cn2c(-c3ccco3)nc3oc4cc(OC)ccc4c(=O)c3c2=O)cc1 | 0 | 0 | 0 | 0 | 0 | - | -
Cc1occc1C(=O)Nc1cccc(C(=O)NCc2ccccc2)c1 | 0 | 0 | 0 | 0 | 0 | 0 | 0
O=C(NC(=S)Nc1cc(Cl)ccc1Cl)c1ccco1 | - | - | - | - | 0 | - | -
COc1ccccc1NS(=O)(=O)c1cccc(C(=O)OCC(=O)NC2CC2)c1 | - | - | 59 | - | 0 | 0 | 0
COc1ccccc1CNC(=O)c1cccc(S(=O)(=O)N2CCN(c3ccc(F)cc3)CC2)c1 | - | - | 0 | - | 0 | 0 | 0
CN(Cc1ccccc1)C(=O)c1[nH]cnc1C(=O)Nc1ccc(Cl)cc1 | - | - | 0 | - | 0 | - | -
O=C1N[C@H](C(=O)O)CS1 | - | - | 0 | - | - | - | -
C[C@@H](NC(=O)c1[nH]cnc1C(=O)Nc1cccc(Cl)c1)c1ccccc1 | - | - | 0 | - | 0 | 0 | 0
CC(NC(=O)c1ccccc1)C(=O)NC1=NCCS1 (stereo not drawn) | 0 | 0 | 0 | 0 | 0 | - | -
SMILES | PERK inh | PABP FP inh | GRK2 aptamer HTS | eIF4H FP inh | MLLE-PAM2 inh | GRK2 CP1 | FAM quench CP1 | others
COc1ccc(Cl)cc1Nc1nnc(-c2ccncc2)s1 | - | 0 | 55 | 0 | 0 | 0 | 0
CCN1/C(=C/C=C/c2sc3ccccc3[n+]2CC)Sc2ccccc21 | - | - | 100 | - | 0 | 101 | 0 | Aptamer quench 1=0
O=C(Cn1nc(CNc2ccc(Br)cc2)[n+]2c1CCCCC2)c1ccc([N+](=O)[O-])cc1 | 0 | 0 | 86.0 | 0 | 0 | 0 | 0
OC[C@H]1O[C@@H](c2nc3ccc(-c4nc(-c5ccc(Br)cc5)no4)cc3[nH]2)C[C@@H]1O | - | - | - | - | 0 | - | -
COc1ccc(OC)c(S(=O)(=O)N2CCN(c3c(C)cccc3C)CC2)c1 | 0 | 0 | 95 | 0 | 0 | 0 | 0
Cn1c(N)c(C(=O)COC(=O)COc2ccccc2C#N)c(=O)n(C)c1=O | 0 | 0 | 0 | 0 | 0 | - | -
CN1CCCC(CC2Oc3ccccc3Sc3ccccc32)C1 (stereo not drawn) | 0 | 0 | 44.0 | 0 | 0 | - | - | GRK2 CP2=0;FAM quench SP=0
C=CC[C@H](CC(=O)NCCO)C(=O)NC[C@@H](OC(=O)[C@H](CC=C)CC(=O)OC(C)(C)C)c1ccccc1 | - | - | 0 | - | 0 | - | -
O=C(Nc1cccc(-c2ccc(N3CCOCC3)nn2)c1)c1ccc(F)cc1F | - | - | 0 | - | 0 | 0 | 0
CC(CNC(=O)c1ccc2c(c1)OCO2)c1ccc([N+](=O)[O-])cc1 (stereo not drawn) | 0 | 0 | 67.0 | 0 | 0 | 0 | 0
CN(Cc1ccccc1)C(=O)c1[nH]cnc1C(=O)Nc1cccc(Cl)c1 | - | - | 0 | - | 0 | 0 | 0
Cc1c(Cl)cccc1NC(=O)N1CCN(C(=O)c2ccco2)CC1 | - | 0 | 0 | 0 | 0 | - | -
COc1ccc(NC(=O)/C(C#N)=C/c2ccc(-c3ccccc3C(=O)O)o2)cc1 | - | 0 | 0 | 0 | 0 | - | -
CCc1ccc(NC(=O)N(C2CCC(C)CC2)C2CCN(C(C)=O)CC2)cc1 (stereo not drawn) | 0 | 0 | 57 | 0 | 0 | 0 | 0
Cc1ccc(C)c(N2N=C(C(=O)N(CC(C)C)c3c(N)n(Cc4ccccc4)c(=O)[nH]c3=O)CCC2=O)c1 | - | 0 | 0 | 0 | 0 | 0 | 0
O=C(COC(=O)c1ccc2ccccc2n1)NCc1ccccc1 | 0 | 0 | 0 | 0 | 0 | - | -
O=c1ccc2cc(S(=O)(=O)N3CCOCC3)ccc2o1 | 0 | 0 | 56.0 | 0 | 0 | 0 | 0
CCOCCCNC(=O)c1ccc(N2CCCC2)c(NS(=O)(=O)c2ccc(C)cc2)c1 | 0 | 0 | 96 | 0 | 0 | 0 | 0
CO/N=C/C(C#N)=C/c1cc(C(=O)c2ccccc2)cn1C | 0 | 0 | 0 | 0 | 0 | - | -
C[C@H](NC(=O)c1[nH]cnc1C(=O)Nc1cccc(Cl)c1)c1ccccc1 | - | - | 0 | - | 0 | 0 | 0
CC1(C)NC(=O)N(CC(=O)N2CCCC(C(F)(F)F)C2)C1=O (stereo not drawn) | - | - | 0 | - | 0 | - | -
O=C(Nc1ccccc1C(=O)Nc1ccc(Br)cn1)c1ccccc1Cl | - | - | 44.0 | - | 0 | - | - | GRK2 CP2=0;FAM quench SP=0
Cc1ccc(-c2onc3ccc(C=O)cc23)cc1 | 0 | 0 | 45 | 0 | 0 | 0 | 0
CC(=O)OCCCNc1cc(SCc2ccco2)c2nonc2c1[N+](=O)[O-] | 0 | 0 | 0 | 0 | 0 | - | -
COCCCn1c(SCC(N)=O)nnc1-c1ccccc1 | 0 | 0 | 0 | 0 | 0 | - | -
COc1ccc(NC(=O)Cc2ccc(Cl)cc2)cc1NC(=O)c1ccco1 | 0 | 0 | 70 | 0 | 0 | 0 | 0
COc1cccc(Cn2c(=S)[nH]c3ccc(N4CCOCC4)cc3c2=O)c1 | 0 | 0 | 43 | 0 | 0 | 0 | 0
